Compounds with a hit are over-represented: about 2.2% of the library has one in this group of screens.
ATXN2 expr inh: inhibitors of ATXN2 expression. HEK-293 ATXN2-luciferase reporter, luminescence, 24 h. AID 1745845. actives 0.72% (n = 360,000). Potency, µM (series often up to 57 µM), inactives show at the highest dose activity change, negative = inhibition, hits mostly inhibitors; also: potency is read from the fitted curve at half-maximal effect; % is scaled to controls: 0 for no effect and ±100 for the full control effect; nearly all actives have a fitted effect of over 55% in size
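qHTS (up to 57 uM final) was run with 24 h compound exposure of reporter cells at 37 °C. Each well was multiplexed: SteadyGlo luminescence measured ATXN2-luciferase expression after a fluorogenic Gly-Phe-AFC viability readout (25 uM final).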
TGFb inhibitor: inhibitors of TGF-b signaling. HepG2 CAGA-GFP TGF-b/SMAD3 reporter, GFP fluorescence, 18 h; TGF-beta stimulated, 500 pg/mL final. Potency, µM (series often up to 46.1 µM), for the others: top-dose activity, negative = inhibition, hits mostly inhibitors. actives 1.2% (n = 410,000); also: potency is read from the fitted curve at half-maximal effect; % is scaled to controls: 0 for no effect and ±100 for the full control effect; nearly all actives have a fitted effect of over 65% in size
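Inhibition was scored as loss of TGF-beta-induced (500 pg/mL final, 18 hours, 37 degrees C) GFP in HEPG2 cells carrying a CAGA-GFP reporter, in DMEM with 1% FBS. Well GFP was summed per cell; Activity was normalised to unstimulated and stimulated DMSO wells, then concentration-response fitting.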
IDH1 R132H inh: blocks human mutant IDH1 R132H enzyme; O75874; IDH1-R132H enzyme, NADPH consumption, diaphorase/resazurin fluorescence; Potency, µM (titrated, usually from 76.6 µM), without a hit: top-dose activity change, negative = inhibition, actives largely listed as inhibitors; actives 0.093% (n = 390,000); also: potency is read from the fitted curve at half-maximal effect; % is scaled to controls: 0 for no effect and ±100 for the full control effect; nearly all actives have a fitted effect of over 65% in size
Target sequence (O75874 whole entry R132H, stated change not applied): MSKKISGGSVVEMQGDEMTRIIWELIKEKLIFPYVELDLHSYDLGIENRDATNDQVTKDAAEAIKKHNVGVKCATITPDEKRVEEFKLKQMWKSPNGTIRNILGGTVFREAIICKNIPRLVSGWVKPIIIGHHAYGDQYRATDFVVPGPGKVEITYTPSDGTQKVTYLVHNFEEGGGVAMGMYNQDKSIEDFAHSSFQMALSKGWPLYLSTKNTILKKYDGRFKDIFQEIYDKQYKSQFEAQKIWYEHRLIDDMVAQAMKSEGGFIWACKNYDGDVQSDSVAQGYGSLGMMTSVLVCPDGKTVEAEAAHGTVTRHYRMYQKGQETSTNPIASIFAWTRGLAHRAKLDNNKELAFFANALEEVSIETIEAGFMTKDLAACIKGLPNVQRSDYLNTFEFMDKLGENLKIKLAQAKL
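IDH1-R132H (0.5 ug/mL dispensed) in pH 7.5 Tris buffer was preincubated 30 min with compound, then given a substrate mix of 0.016 mM NADPH and 2 mM alpha-KG for 80 min at room temperature; remaining NADPH was read by diaphorase/resazurin fluorescence.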
LDHA inh: inhibitors of human lactate dehydrogenase A; actives 0.15% (n = 480,000); AID 1347041; activity change, % (values are at about 110 or 230 µM); P00338; purified LDHA, NADH/diaphorase-resazurin fluorescence; active compounds read low; in the data active = activity change below about -30%; inconclusive = mostly about -25% to -30%;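 also: plate controls were DMSO wells for no effect and wells without enzyme for full effect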
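Enzyme activity of human lactate dehydrogenase 5 (2 nM; 0.06 mM NADH, 0.2 mM pyruvate, 5 min, RT) is measured via a resazurin/diaphorase fluorescence readout of residual NADH.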
HepG2 tox-1: counter-screen for TGF-b inhibitors: cytotoxicity in HepG2 cells; actives 0.76% (n = 410,000); AID 588856; Potency, µM (doses to about 46.1 µM), for the others: top-dose activity change, negative = cytotoxicity, actives largely listed as cytotoxic; HepG2 CAGA-GFP viability, ATP luminescence, 18 h; also: potency is read from the fitted curve at half-maximal effect
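HepG2 CAGA-GFP cells (1000/well, DMEM with 1% FBS) received compound, then TGF-beta at 500 pg/mL final, and were incubated 18 hours at 37 degrees C. Viability was read by CellTiter-Glo luminescence. Media-only wells were set as complete cell-killing and DMSO as no toxicity.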
ATXN viability: cell viability loss in ATXN counter-screen. S2 cells (HEK-293 line with an ATXN2-luciferase reporter) viability, CellTiter-Fluor protease fluorescence, 24 h. Potency, µM (series often up to 56.7 µM), actives largely listed as cytotoxic. actives 0.49% (n = 400,000). AID 651635; also: potency is read from the fitted curve at half-maximal effect; nearly all actives have a fitted effect of over 40% in size
TGFb confirm: confirmation of TGF-b signaling inhibitors in HepG2 reporter cells; shares compounds with TGFb inhibitor; HepG2 CAGA-GFP TGF-b reporter, GFP fluorescence, 18 h; cells stimulated with TGF-beta, 500 pg/mL; Potency, µM (titrated, usually from 46.1 µM), inactives show top-dose activity, negative = inhibition, actives largely listed as inhibitors; actives 63% (n = 1,600); AID 720534; also: potency is read from the fitted curve at half-maximal effect; % is scaled to controls: 0 for no effect and ±100 for the full control effect; nearly all actives have a fitted effect of over 65% in size
HepG2 tox-2: HepG2 cytotoxicity, TGF-b inhibitor counterscreen | actives 27% (n = 1,600) | HepG2 CAGA-GFP viability, ATP luminescence, 18 h; cells stimulated with TGF-beta, 500 pg/mL | Potency, µM (top dose mostly 46.1 µM), inactives show at the top dose activity, negative = cytotoxicity, usual class: inhibitors | shares compounds with TGFb inhibitor; also: potency is read from the fitted curve at half-maximal effect; % is scaled to controls: 0 for no effect and ±100 for the full control effect; nearly all actives have a fitted effect of over 70% in size
CCL64 TGFb inh: orthogonal confirmation of TGF-b inhibitors in CCL64 cells | shares compounds with TGFb inhibitor | CCL64 CAGA-GFP reporter, TGF-b stimulated, GFP fluorescence, 18 h | AID 720536 | actives 41% (n = 1,600) | Potency, µM (doses to about 46.1 µM), for the others: at the highest dose activity, negative = inhibition, most hits filed as inhibitors; also: potency is read from the fitted curve at half-maximal effect; nearly all actives have a fitted effect of over 65% in size
TGFb COP inh: validation of TGF-b inhibitors in HepG2 COP promoter reporter; shares compounds with TGFb inhibitor; HepG2 COP-GFP TGF-b reporter, GFP fluorescence, 18 h; cells stimulated by added recombinant TGF-beta; Potency, µM (series often up to 46.1 µM), without a hit: top-dose activity, negative = inhibition, usual class: inhibitors; actives 3% (n = 1,600); AID 720537; also: potency is read from the fitted curve at half-maximal effect; nearly all actives have a fitted effect of over 70% in size
Starred values were filed as active, the others as inactive; [ ] = another dose, or the depositor's remark. Unless noted, calls follow the shape of the dose curve; as a rule, active = well fitted curve in the direction sought with a large enough effect; inconclusive = small, poorly fitted or top-dose-only effect, or another doubt; inactive = no such curve, though single readings can be large; an effect the other way counts as inactive or inconclusive.

For O=C(Nc1ccc(N2CCN(C(=O)c3ccccc3)CC2)cc1)c1ccc([N+](=O)[O-])o1 the results were TGFb inhibitor 5.6µM*, IDH1 R132H inh 0%, LDHA inh 4, HepG2 tox-1 13µM*, ATXN viability inconclusive, TGFb confirm 7.3µM*, HepG2 tox-2 23µM*, CCL64 TGFb inh inconclusive and TGFb COP inh -21%.
Screening O=C(CNC(=S)N(Cc1ccccc1)Cc1ccccc1F)NCc1ccc(Cl)cc1 returned ATXN2 expr inh -29%, TGFb inhibitor 13µM*, IDH1 R132H inh -3%, LDHA inh -1, HepG2 tox-1 0%, ATXN viability inactive, TGFb confirm 13µM*, HepG2 tox-2 inconclusive, CCL64 TGFb inh inconclusive and TGFb COP inh 17%.
`Cc1nc2sccn2c(=O)c1S(=O)(=O)N1CCN(c2cccc(Cl)c2)CC1` gave ATXN2 expr inh -7%, TGFb inhibitor -7%, IDH1 R132H inh 1%, LDHA inh -10, HepG2 tox-1 -26% and ATXN viability inactive.
For O=[N+]([O-])c1cccc(NC(=S)Nc2nc(-c3ccccc3Cl)cs2)c1 the results were ATXN2 expr inh -36%, TGFb inhibitor 3.5µM*, IDH1 R132H inh 2%, LDHA inh -1, HepG2 tox-1 -28%, ATXN viability inconclusive, TGFb confirm 3.7µM*, HepG2 tox-2 6.5µM*, CCL64 TGFb inh 6.5µM* and TGFb COP inh 47%.
`Cc1ccc(OCC(=O)N/N=C\c2cn(Cc3ccccc3)c3ccccc23)cc1C` gave ATXN2 expr inh -13%, TGFb inhibitor 11µM*, IDH1 R132H inh 3%, LDHA inh -2, HepG2 tox-1 -7%, ATXN viability inactive, TGFb confirm 5.2µM*, HepG2 tox-2 5.2µM*, CCL64 TGFb inh 4% and TGFb COP inh -22%.
For CCN(CC)CCCNC(=O)c1nn(-c2ccc(OC)cc2OC)c(=O)c2ccccc12 the results were ATXN2 expr inh -5%, TGFb inhibitor 16%, IDH1 R132H inh 3%, LDHA inh 0, HepG2 tox-1 6% and ATXN viability inactive.
`NC(=O)CC(NC(=O)c1ccc(Br)cc1)c1ccc(N2CCC(Cc3ccccc3)CC2)c([N+](=O)[O-])c1` (configuration not stated) gave ATXN2 expr inh -26%, TGFb inhibitor 10µM*, IDH1 R132H inh 4%, LDHA inh -7, HepG2 tox-1 -31%, ATXN viability inactive, TGFb confirm inconclusive, HepG2 tox-2 21µM*, CCL64 TGFb inh inconclusive and TGFb COP inh -4%.
CCn1c(SCC(=O)Nc2ccc(C)cc2)nnc1-c1cnccn1 was read as ATXN2 expr inh 8%, TGFb inhibitor 9%, IDH1 R132H inh 23%, LDHA inh -7, HepG2 tox-1 11% and ATXN viability inactive.
`COc1ccc(C(=O)Nc2ccc3oc(Cc4ccc(Cl)cc4)nc3c2)cc1OC` gave ATXN2 expr inh inconclusive, TGFb inhibitor 16µM*, IDH1 R132H inh 5%, LDHA inh -6, HepG2 tox-1 -23%, ATXN viability inconclusive, TGFb confirm inconclusive, HepG2 tox-2 -18%, CCL64 TGFb inh 13% and TGFb COP inh 0%.
Screening O=[N+]([O-])c1cc(S(=O)(=O)Nc2ccccc2)ccc1N1CCN(c2ccc(O)cc2)CC1 returned ATXN2 expr inh -20%, TGFb inhibitor inconclusive, IDH1 R132H inh 1%, LDHA inh 2, HepG2 tox-1 -18% and ATXN viability inconclusive.
CNC(=O)c1ccc(-c2nc(CN3CCN(C(=O)Nc4ccccc4OC)CC3)c(C)o2)cc1 was read as LDHA inh 5.
`Cc1ccnc(Nc2nc(-c3sc(C)nc3C)cs2)c1` gave ATXN2 expr inh -24%, TGFb inhibitor 6.3µM*, IDH1 R132H inh 3%, LDHA inh -12, HepG2 tox-1 3.2µM*, ATXN viability inconclusive, TGFb confirm 9.2µM*, HepG2 tox-2 7.3µM*, CCL64 TGFb inh inconclusive and TGFb COP inh -4%.
Screening Cc1cc(C)nc(/N=C(\N)Nc2ccc(SC(F)F)cc2)n1 returned TGFb inhibitor 8.9µM*, IDH1 R132H inh -4%, LDHA inh -3, HepG2 tox-1 -38%, ATXN viability inactive, TGFb confirm -25%, HepG2 tox-2 inconclusive, CCL64 TGFb inh inconclusive and TGFb COP inh 28%.
Cc1ccc(C(=O)Nc2nc(-c3ccccn3)cs2)o1 was read as TGFb inhibitor inconclusive, IDH1 R132H inh 0%, LDHA inh 2, HepG2 tox-1 2% and ATXN viability inconclusive.
`Cc1ccc(SCC(=O)Nc2cc([N+](=O)[O-])ccc2O)cc1` gave ATXN2 expr inh 12%[11.3 µM], TGFb inhibitor 18µM*, IDH1 R132H inh -2%, LDHA inh -2, HepG2 tox-1 -31%, ATXN viability inactive, TGFb confirm 4.6µM*, HepG2 tox-2 inconclusive, CCL64 TGFb inh inconclusive and TGFb COP inh 82%.
